# In the supplement of paper PMC6522484:
# ± gives the standard deviation of the averaged measurements.
# How the values were obtained:
# DLD1 [1] = assay: cell viability (CellTiter-Glo) relative to plate median (fraction of plate median); higher = more viable cells; conditions: 10 µM, treatment time 24 h
# Procedure, shortened: (§1)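 Colorectal cancer cells expressing a stably transduced lentiviral TCF/Wnt firefly luciferase reporter were treated in 384-well plates with kinase inhibitor library compounds at a final 10 µM for 24 h. Firefly luciferase or CellTiterGlo luminescence was then read on parallel plates. Well signals were normalised to the plate median (webcellHTS2, additive, no log transformation) and averaged over two independent replicates.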
# HCT116 [2] = assay: as above; conditions: 10 µM; treatment time 24 h; reporter: TCF4/Wnt
# Procedure, shortened: as §1
# SW480 [3] = assay: as above; conditions: 10 µM; treatment time 24 h; reporter: 7TFP
# Procedure, shortened: as §1
# DLD1 [4] = assay: TCF/Wnt firefly luciferase reporter signal relative to plate median (fraction of plate median); higher = higher Wnt reporter signal; conditions: 10 µM, treatment time 24 h
# Procedure, shortened: as §1
# HCT116 [5] = assay: as above; conditions: 10 µM; treatment time 24 h; reporter: TCF4/Wnt
# Procedure, shortened: as §1
# SW480 [6] = assay: as above; conditions: 10 µM; treatment time 24 h; reporter: 7TFP
# Procedure, shortened: as §1
SMILES,cell viability (DLD1 [1]; reporter: 7TFP),cell viability (DLD1 [1]; reporter: TCF4/Wnt),cell viability (HCT116 [2]),cell viability (SW480 [3]),TCF/Wnt firefly luciferase reporter signal (DLD1 [4]; reporter: 7TFP),TCF/Wnt firefly luciferase reporter signal (DLD1 [4]; reporter: TCF4/Wnt),TCF/Wnt firefly luciferase reporter signal (HCT116 [5]),TCF/Wnt firefly luciferase reporter signal (SW480 [6])
CNC(=O)c1ccccc1Sc1ccc2c(/C=C/c3ccccn3)n[nH]c2c1 [Axitinib],0.9855 ± 0.0021,1 ± 0.052,0.965 ± 0.0028,0.906 ± 0.051,1.7 ± 0.057,1.97 ± 0.33,1.53 ± 0.89,1.36 ± 0.92
O=C1NC(=O)[C@@H](c2cn3c4c(cccc24)CCC3)[C@@H]1c1c[nH]c2ccccc12 [ARQ 197 (Tivantinib)],0.995 ± 0.18,1.01 ± 0.017,0.593 ± 0.15,1.07 ± 0.014,0.632 ± 0.25,0.788 ± 0.31,0.241 ± 0.028,0.701 ± 0.043
CO[C@@H](C(=O)N1Cc2[nH]nc(NC(=O)c3ccc(N4CCN(C)CC4)cc3)c2C1)c1ccccc1,1.09 ± 0.11,1.12 ± 0.071,0.823 ± 0.29,1.1 ± 0.042,1.23 ± 0.064,1.41 ± 0.014,0.388 ± 0.019,0.656 ± 0.083
Cc1[nH]c(/C=C2\C(=O)Nc3ccc(S(=O)(=O)N(C)c4cccc(Cl)c4)cc32)c(C)c1C(=O)N1CCN(C)CC1,1.13,1.04 ± 0.066,1.09 ± 0.13,1.06 ± 0.11,0.858 ± 0.37,0.954 ± 0.14,0.756 ± 0.098,0.964 ± 0.065
Cc1cc(C(C)Nc2ccccc2)c2nc(N3CCOCC3)cc(=O)n2c1 (stereo not given),0.997 ± 0.13,0.909 ± 0.04,1.115 ± 0.0071,0.909 ± 0.071,1.15 ± 0.11,1.21 ± 0.05,1.15 ± 0.092,0.679 ± 0.3
Cc1c(NC(=O)OC[C@@H]2COCCN2)cn2ncnc(Nc3ccc4c(cnn4Cc4cccc(F)c4)c3)c12,1.04,0.97 ± 0.17,1.13 ± 0.22,1.01 ± 0.092,1.27 ± 0.099,1.32 ± 0.2,1.01 ± 0.036,1.3 ± 0.078
FC(F)(F)c1ccc(Nc2nc3ccc(Oc4ccnc(-c5ncc(C(F)(F)F)[nH]5)c4)cc3[nH]2)cc1 [Raf265 derivative],1.1,1.07 ± 0.014,1.2 ± 0.21,0.975 ± 0.12,1.11 ± 0.085,1.16 ± 0.085,0.912 ± 0.28,0.81 ± 0.44
CCN(CC)CCCCNc1ncc2cc(-c3cc(OC)cc(OC)c3)c(NC(=O)NC(C)(C)C)nc2n1,0.835 ± 0.052,1.01 ± 0.028,1.055 ± 0.0071,1.1 ± 0.071,0.702 ± 0.073,0.698 ± 0.073,0.781 ± 0.058,1.04 ± 0.18
CNC(=O)CN1CCC(Oc2cc3c(Nc4cccc(Cl)c4F)ncnc3cc2OC)CC1,1 ± 0.081,1.01 ± 0.059,1.05 ± 0.028,0.893 ± 0.0042,0.943 ± 0.19,0.862 ± 0.35,0.656 ± 0.43,0.849 ± 0.07
Cc1cc(Nc2cc(CN3CCOCC3)c3nc(C)c(Cc4ccc(Cl)cc4F)n3n2)n[nH]1,0.907 ± 0.096,1.05 ± 0.064,0.975 ± 0.12,0.781 ± 0.14,1.27 ± 0.028,1.17 ± 0.43,0.826 ± 0.61,0.861 ± 0.05
NC1(Cc2ccc(Cl)cc2)CCN(c2ncnc3[nH]ccc23)CC1,1.18 ± 0.05,1.105 ± 0.0071,0.787 ± 0.073,1.02 ± 0.035,1.03 ± 0.045,0.886 ± 0.078,1.02 ± 0.32,1.01 ± 0.11
CCc1cccc(CC)c1NC(=O)N1Cc2[nH]nc(NC(=O)c3ccc(N4CCN(C)CC4)cc3)c2C1,1.05 ± 0.2,1.055 ± 0.0071,0.954 ± 0.093,1.1 ± 0.078,1.26 ± 0.014,1.09 ± 0.057,0.996 ± 0.19,0.794 ± 0.039
CCCCCCCCCCCCc1ccc(S(=O)(=O)Nc2nncs2)cc1,1.03 ± 0.05,0.966 ± 0.037,1.16 ± 0.035,0.91 ± 0.016,0.981 ± 0.041,1.14 ± 0.18,1.21 ± 0.16,0.959 ± 0.12
COc1cc(CCc2cc(NC(=O)c3ccc(N4CC(C)NC(C)C4)cc3)n[nH]2)cc(OC)c1 (stereo not given),0.967 ± 0.1,0.951 ± 0.04,1.04 ± 0.058,1.07 ± 0.05,0.794 ± 0.042,0.718 ± 0.011,0.502 ± 0.34,0.93 ± 0.099
C=CC(=O)Nc1cccc(Oc2nc(Nc3ccc(N4CCN(C)CC4)cc3)ncc2Cl)c1,0.968 ± 0.045,1.045 ± 0.0071,0.894 ± 0.16,1.07 ± 0.085,0.79 ± 0.067,0.969 ± 0.12,1.18 ± 0.42,0.834 ± 0.39
FC(F)(F)c1ccc(/C=C/c2nc(COc3ccc(CCCCn4ccnn4)cc3)co2)cc1 [Mubritinib (TAK 165)],0.979 ± 0.03,0.946 ± 0.09,0.771 ± 0.032,0.911 ± 0.1,1 ± 0.094,0.984 ± 0.023,0.639 ± 0.23,0.816 ± 0.49
COc1cc(Nc2ncc(F)c(Nc3ccc4c(n3)NC(=O)C(C)(C)O4)n2)cc(OC)c1OC,1.1 ± 0.17,0.982 ± 0.054,1.11 ± 0.12,1.01 ± 0.037,1.05 ± 0.13,0.941 ± 0.044,1.24 ± 0.2,0.914 ± 0.57
CCS(=O)(=O)Nc1ccc2c(c1)/C(=C(/Nc1ccc(CN3CCCCC3)cc1)c1ccccc1)C(=O)N2 [Hesperadin],1.08 ± 0.13,1.14 ± 0.085,0.556 ± 0.2,0.873 ± 0.15,0.765 ± 0.36,0.902 ± 0.11,0.492 ± 0.031,0.557 ± 0.16
CNC(=O)c1cc(Oc2ccc(NC(=O)Nc3ccc(Cl)c(C(F)(F)F)c3)c(F)c2)ccn1 [Regorafenib (BAY 73-4506)],1.04 ± 0.021,0.985 ± 0.092,1 ± 0.024,1.13 ± 0.014,0.816 ± 0.21,0.7185 ± 0.005,0.742 ± 0.34,1.03 ± 0.31
CO[C@H]1C[C@@H]2CC[C@@H](C)[C@@](O)(O2)C(=O)C(=O)N2CCCC[C@H]2C(=O)O[C@H]([C@H](C)C[C@@H]2CC[C@@H](OP(C)(C)=O)[C@H](OC)C2)CC(=O)[C@H](C)/C=C(\C)[C@@H](O)[C@@H](OC)C(=O)[C@H](C)C[C@H](C)/C=C/C=C/C=C/1C [Deforolimus (Ridaforolimus)],0.979 ± 0.086,1.08 ± 0.092,0.979 ± 0.044,1.27 ± 0.021,0.844 ± 0.022,1.02 ± 0.24,0.799 ± 0.43,1.11 ± 0.39
